Compounds with a hit are over-represented: about 3.9% of the library has one in this group of screens.
Autofluor counter = counter-screen for toxin protease inhibitors: compound fluorescence; compound autofluorescence counterscreen, microsphere flow cytometry; stronger effect = higher value; fluorescence intensity (no concentration beside the values); actives 3.1% (n = 360,000); AID 624483; in the data active = fluorescence intensity above about 16000; inconclusive = no clear call, values can overlap the other calls
BoNT A protease = blocks Botulinum neurotoxin A light chain protease; multiplex microsphere protease substrate cleavage, flow cytometry; inhibition, % at 10 µM; actives 0.17% (n = 360,000); AID 588499; also: plate controls were buffer without enzyme for full effect and enzyme alone for no effect
CCHF vOTU inh = CCHFV vOTU protease inhibition; inhibition, % at 11.5 µM; Pep-AMC fluorescence; actives 0.55% (n = 370,000); AID 651958; in the data active = inhibition above about 30%; also: 0% = vehicle wells with enzyme and 100% = no enzyme wells
Anthrax LF prot = anthrax lethal factor protease inhibition; inhibition, % at 10 µM; multiplex microsphere protease cleavage assay, LF; actives 0.12% (n = 360,000); P15917; AID 588501; also: plate controls were buffer without enzyme for full effect and enzyme alone for no effect
3CLpro inhibitor = SARS-CoV 3CLpro protease inhibition. P0C6X7. recombinant SARS-CoV 3CLpro, quenched FRET peptide cleavage. actives 0.14% (n = 290,000). inhibition, % at 6 µM. AID 1706; in the data active = inhibition above about 12%
BoNT-F LC inh = blocks Botulinum neurotoxin F light chain protease; Multiplex microsphere protease cleavage assay, flow cytometry; inhibition, % at 10 µM; actives 0.22% (n = 360,000); AID 588497; in the data active = inhibition above about 35%, passing the limit was not always enough; inconclusive = no clear call, values can overlap the other calls; also: plate controls were buffer without enzyme for full effect and enzyme alone for no effect
Starred values were filed as active, the others as inactive; ? = inconclusive; . = not tested or not shown. Rule as the data show it, unless noted: active = inhibition above about 30%; inconclusive = no clear call, values can overlap the other calls; inactive = below that.

SMILES	Autofluor counter	BoNT A protease	CCHF vOTU inh	Anthrax LF prot	3CLpro inhibitor	BoNT-F LC inh
CC(=O)Nc1cccc(-c2nnc(SCC(=O)N3CCCCC3)n2C)c1	24749*	-1.9	15.6	-0.2	-3.8	-3.2
COc1ccc(-n2c(SCC(=O)N3CCCCC3)nc(O)cc2=O)cc1	21636*	-2.7	8.0	1.8	1.8	-2.9
COc1ccc2cc(C#N)c(SCC(=O)NNC(=O)Cc3ccccc3)nc2c1	19935*	1.0	7.5	0.2	-7.3	-1.9
Cc1nnc(SCC(=O)Nc2cccc(C(F)(F)F)c2)n1Cc1ccco1	3531	-0.3	7.9	-1.6	6.5	-16.7
Cc1sc2nc(SCC(=O)C(C)(C)C)n(Cc3ccco3)c(=O)c2c1C	22551*	1.4	-2.2	-3.3	0.5	-1.2
CN1CCN(c2ccccc2NC(=O)c2cccc([N+](=O)[O-])c2)CC1	3821	-0.1	-0.7	-15.7	-1.0	-32.7
CN(C)[C@H]1N(C(=O)c2ccc(Br)cc2)N=C2c3ccccc3S(=O)(=O)N21	19842*	?	-0.4	-0.8	5.5	0.5
COc1ccc(CN2C(=O)[C@@](O)(c3cccn3C)c3cc(Br)ccc32)cc1	.	.	11.6	.	.	.
COc1ccc(-c2nnn(CCC(=O)O)n2)cc1	11209	0.4	7.5	2.1	-0.3	7.8
CCn1nc(C)c(C(=O)Nc2cc(Oc3cc(C)cc(C)c3)cc([N+](=O)[O-])c2)c1C	22749*	?	-6.5	-1.7	1.5	0.9
CCC(C)[C@H](NC(=O)NCc1ccccn1)C(=O)OC (stereo partly specified)	16131*	0.5	-2.1	-7.3	2.0	0.0
CCc1nc(NCc2ccccn2)c2oc3ccccc3c2n1	3285	-0.1	1.7	0.8	.	-5.7
Cc1nonc1OCC(C)(COc1nonc1C)NC(=O)c1ccccc1	21066*	3.3	1.8	0.6	3.0	7.1
CSc1nc2ccc(Cl)cc2[nH]1	20323*	5.1	-13.5	-9.0	-1.2	8.8
O=C(Nc1ccc(F)cc1)OCCN1C(=O)CCC12CCC(c1ccccc1)CC2 (stereo unspecified)	.	.	1.5	.	.	.
O=C(COC(=O)c1cnccn1)c1ccc2c(c1)CCCC2	20610*	1.8	-5.5	-4.9	1.3	2.3
CCn1c(SCC(=O)N2CCN(c3ccccc3)CC2)nnc1-c1cc2cc(Cl)ccc2o1	22674*	?	-3.1	-2.9	0.8	0.1
Fc1ccc(-c2nnc3n2CCCCC3)cc1	3403	0.6	8.6	-4.6	3.8	3.6
COC(=O)c1ccccc1NC(=O)COC(=O)CSCC(=O)N1CCOCC1	23481*	-1.5	-8.5	-4.3	-0.5	-4.6
COc1cc(C(=O)NC2CCCCN(Cc3ccc(Cl)cc3)C2=O)cc(OC)c1OC (stereo unspecified)	.	.	-2.2	.	.	.
Cc1ccccc1Cn1cc(CN2[C@@H](C)COc3cc(Br)ccc3S2(=O)=O)nn1	.	.	-4.7	.	.	.
Cc1ccc(S(N)(=O)=O)c(C)c1N1CCCC1=O	3405	-0.9	-2.6	8.0	-1.9	4.1
COc1ccc(CN(CC#Cc2ccccc2)Cc2ccccc2)c(OC)c1	.	.	4.6	.	.	.
C=CCN1C(=O)c2n[nH]c(COC)c2C1c1ccc(C)cc1 (stereo unspecified)	.	.	2.7	.	.	.
CCOC(=O)c1c(NC(=O)COC(=O)c2ccccn2)sc(C(=O)N(C)C)c1C	?	-3.9	5.1	-0.2	.	0.8
SMILES	Autofluor counter	BoNT A protease	CCHF vOTU inh	Anthrax LF prot	3CLpro inhibitor	BoNT-F LC inh
Cc1ccc(C)c(NC(=S)NNC(=O)c2csc(C(C)C)c2)c1	22879*	0.9	-0.8	0.8	1.1	-2.6
CSc1nc2ccc(Br)cc2[nH]1	4612	-1.0	-3.2	-2.8	0.6	-5.0
CC(C)C(=O)Nc1cccc(C(=O)NCc2ccc(S(N)(=O)=O)cc2)c1	18546*	7.2	6.0	-16.2	-11.6	12.5
CCOc1ccc(C(CCc2ccccc2)NC(=O)c2ccccc2)cc1OCC (stereo unspecified)	21649*	?	-13.7	1.9	5.6	5.2
Cc1c(Cl)cccc1NS(=O)(=O)c1ccc2c(c1)C1C=CCC1C(c1ccc(C(=O)O)cc1)N2 (stereo unspecified)	4169	-0.9	.	-3.9	2.6	-11.6
COc1ccc(C=Nn2c(-c3n[nH]c4c3CCC4)n[nH]c2=S)cc1OCc1ccccc1	.	.	7.4	.	.	.
O=C(/C=C/Nc1ccc([N+](=O)[O-])cc1Br)c1cccc2ccccc12	2150	37.9*	-4.2	17.7	-2.7	-4.0
O=C(COC(=O)c1cccnc1Nc1ccccc1F)NCCN1C(=O)CSC1=O	4198	10.4	8.5	-1.2	5.7	68.6*
CCOC(=O)C1CSCCS(=O)(=O)N1Cc1ccc(C)cc1 (stereo unspecified)	.	.	19.4	.	.	.
CC(C)Cc1nc2oc3c(NCc4cccnc4)ncnc3c2c2c1CCC2	9172	0.4	-3.2	-6.7	1.7	-0.9
O=C(CSc1nnc(-c2cnccn2)n1-c1ccccc1)Nc1ccc2c(c1)OCCO2	.	.	-1.9	.	.	.
C=CCn1c(SCC(=O)O)nc2sc(CC)cc2c1=O	4544	-0.3	0.4	-7.7	4.2	2.9
O=C(O)COn1c(-c2ccc(Cl)cc2)nc2ccc(Cl)cc21	2456	-0.4	9.2	-1.5	-2.2	-3.7
CCOC(=O)CSc1nnc(CNC(=O)c2ccc(OC)cc2OC)n1-c1ccc(OC)cc1	21152*	-1.3	-1.3	1.1	-1.7	-0.1
COc1ccccc1CNC(=O)[C@@H]1CCCN1C(=O)C1CCN(S(=O)(=O)c2ccc(C)cc2)CC1	9144	-1.2	2.4	-1.9	0.8	2.3
CCOC(=O)Cc1csc(NC(=O)NC2(C(F)(F)F)Oc3ccccc3O2)n1	16388*	-1.2	-5.3	-4.2	-3.2	-4.1
COc1ccc(C(=O)NCCc2ccc(C)cc2)cc1OC1CCN(C(C)=O)CC1	5955	0.1	-3.8	8.1	4.3	-0.2
Cc1ccc(S(=O)(=O)NC(=O)c2cccn2C)cc1	16326*	0.4	-2.3	-0.2	1.7	-0.9
NC(=O)CSc1ncnc2c1oc1ccccc12	5264	-0.3	6.1	-9.2	-3.7	0.8
Cc1occc1C(=O)O/N=C(\N)c1ccc(Cl)cc1	3942	-1.1	-8.9	4.6	-3.5	40.0*
O=C(Nn1c(-c2ccccc2)nc2ccccc2c1=O)C1CCC1	21456*	4.3	6.0	1.0	9.1	4.1
O=C(CCN1CCCCC1)Nn1c(=S)[nH]c2ccccc2c1=O	23257*	?	0.8	-2.5	-2.3	-2.7
O=C(Nc1ccc(N2CCOCC2)nc1)c1ccc(F)cc1	22364*	0.5	5.1	-1.2	3.5	-1.4
CCOC(=O)c1ccc(N2N=C(C)/C(=C/C=C/c3ccco3)C2=O)cc1	22790*	?	-8.0	-4.9	3.2	-6.2
C#CCN1CC(N(C)CCOC(=O)c2cc3ccccc3[nH]2)CS1(=O)=O (stereo unspecified)	.	.	-1.4	.	.	.

Screens as filed in PubChem BioAssay.
